# Screens as filed in PubChem BioAssay.
# In the library only some 21% were active in any assay of this set; here they are far more common.
# CYP2C9 inh: blockers of cytochrome P450 2C9 activity – biochemical, luminescence, ADME assay, primary screen | P11712 | CYP2C9 Supersomes, luciferin-H conversion | inhibition, % at 5 µM | hit rate 20% among 96,000 | AID 777, 2007;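 active = blocking of liver enzyme CYP2C9 beyond about 50% at 5 µM, limit read from the data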
# CYP2C9 act: human CYP2C9 activators, primary screen, biochemical, luminescence | Cytochrome P450 2C9 (Homo sapiens), P11712 | recombinant CYP2C9, luciferin-H conversion; active compounds read high; factor 1 = untreated enzyme, 0 = blocked | activation factor at 5 µM | hit rate 1.4% among 96,000 | AID 1024, 2008;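 active = activation factor of 2 or more for CYP2C9 at a 5 µM dose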;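 also: 0 = sulfaphenazole-blocked wells and 1 = vehicle-only wells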
# CYP2C19 inhib: blockers of cytochrome P450 2C19 activity – biochemical, luminescence, ADME assay, primary screen; P33261; CYP2C19 Supersomes, luciferin-H EGE luminescence, 30 min; inhibition, % at 5 µM; hit rate 21% among 96,000;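 active = CYP2C19 inhibition above a set limit at 5 µM in the primary screen, cut at about 50% in these data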;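 also: plate controls were negative control wells for no effect and 2.5 mM tranylcypromine positive control for full effect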
# Target sequence (P33261 whole entry, looked up): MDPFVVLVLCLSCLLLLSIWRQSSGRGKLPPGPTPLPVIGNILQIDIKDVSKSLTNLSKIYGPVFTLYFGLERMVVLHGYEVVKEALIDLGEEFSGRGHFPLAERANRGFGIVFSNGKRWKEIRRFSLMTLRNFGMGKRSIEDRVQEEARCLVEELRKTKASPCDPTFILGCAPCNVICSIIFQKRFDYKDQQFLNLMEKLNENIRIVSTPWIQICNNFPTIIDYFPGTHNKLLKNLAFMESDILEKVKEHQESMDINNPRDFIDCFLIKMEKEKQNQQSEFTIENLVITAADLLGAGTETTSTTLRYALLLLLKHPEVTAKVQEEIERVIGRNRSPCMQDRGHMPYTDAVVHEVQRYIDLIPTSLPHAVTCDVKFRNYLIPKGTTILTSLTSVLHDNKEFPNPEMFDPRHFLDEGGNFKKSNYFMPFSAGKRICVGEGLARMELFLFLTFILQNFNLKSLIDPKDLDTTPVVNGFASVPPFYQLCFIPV
# MRP1 act: H69AR viability gain despite doxorubicin, primary screen, MRP-1 activator project, H69AR cells, CellTiter-Glo; hit rate 0.61% among 140,000; viability increase, % at 10 µM; viability rescue;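 active = viability gain under doxorubicin at or above a set limit, the compound median plus 3 SD, cut at about 4.7% in these data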;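 also: MRP-1 overexpressing cells given doxorubicin 25 µM after compound pretreatment; 18-22 h compound pretreatment then 72 h with doxorubicin before readout; 0% = doxorubicin-only wells and 100% = vehicle-treated cells without doxorubicin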
# MRP resist rev: reversal of MRP1-mediated doxorubicin resistance, primary screen, H69AR cells, doxorubicin co-treatment | hit rate 0.04% among 85,000 | H69AR cells + 2 uM doxorubicin, CellTiter-Glo, 72 h | AID 602, 2007 | differential viability (reversal), % at 10 µM;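 active = viability drop by adding the cancer drug above about 55%, with treated viability meeting a 40% cutoff, limit read from the data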;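 also: viability without doxorubicin minus viability with 2 µM doxorubicin for each compound; larger differential means the compound sensitizes cells more to doxorubicin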
# CYP2C19 act: human CYP2C19 activators, primary screen, biochemical, luminescence. recombinant CYP2C19, luciferin-H EGE luminescence; active compounds read high; 0 = fully inhibited enzyme, 1 = untreated enzyme. activation factor at 5 µM. 96,000 tested, under 10 active. AID 1025, 2008. Cytochrome P450 2C19 (Homo sapiens), P33261;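 active = activation factor of at least 2 at 5 µM in the primary screen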;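 also: 0 = wells with 2.5 mM tranylcypromine and 1 = vehicle-only wells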
# Active calls of the source: *; nt = not tested or not shown.
SMILES,CYP2C9 inh,CYP2C9 act,CYP2C19 inhib,MRP1 act,MRP resist rev,CYP2C19 act
Cc1cccc2sc(NC(=O)CCNS(=O)(=O)c3cccc4nonc34)nc12,57.8*,0.4,72.3*,-3.5,0.2,0.3
C=CCN(Cc1cc(OC)ccc1OC)S(=O)(=O)N(C)C,63.7*,0.4,96.3*,-1.0,9.5,0
COc1cccc(-n2c(SCC(=O)NC(C)(C)C)nnc2-c2ccoc2C)c1,10.7,0.9,72.9*,-0.7,8.7,0.3
Cc1cc(NC(=O)CCC(=O)N(CC(=O)NC2CCCC2)Cc2ccco2)no1,20.2,0.8,13.0,-0.8,7.0,0.9
COc1cc(/C=C2\SC(c3ccc(C)cc3)=NC2=O)ccc1O,12.8,0.9,36.7,0.5,nt,0.6
O=S(=O)(Nc1ccc2c(c1)nc1n2CCN(Cc2ccccc2)C1)c1ccc(F)cc1,38.9,0.6,24.8,-3.5,-24.1,0.8
COC(=O)C1=C(C)NC(C)=C(C(=O)OC)C1/C=C/c1ccccc1,55.2*,0.4,46.7,-2.7,nt,0.5
CCN(CC)c1ccc(C2C(C(=O)OCCOC)=C(C)NC3=C2C(=O)CC(C)(C)C3)cc1 (centres undefined),19.2,0.8,30.3,-3.8,10.1,0.7
CCOc1ccccc1/C=C(/NC(=O)c1ccccc1)C(=O)N(CC)CC,nt,nt,nt,-1.9,nt,nt
COc1ccccc1CNC(=O)C(NS(=O)(=O)c1ccc2c(c1)OCCO2)C(C)C (centres undefined),nt,nt,nt,-2.8,nt,nt
Cc1ccc2[nH]c(SCC(=O)N3CCOCC3)nc2c1C,16.3,0.8,81.0*,-1.1,15.2,0.2
COc1cc2c(cc1NC(=O)COc1ccccc1OC)oc1ccccc12,16.5,0.8,1.1,-1.2,nt,1
O=C1c2ccccc2C(=O)N1CCc1csc(-c2cccc(F)c2)n1,52.2*,0.5,100.0*,-0.9,nt,0
COC(=O)[C@@]1(Cc2ccc(F)cc2)[C@H]2c3cc(C(=O)N(C)C)n(Cc4nc5ccccc5[nH]4)c3C[C@H]2CN1C(=O)c1ccccc1,nt,nt,nt,-4.2,nt,nt
O=C(CC(c1ccco1)C1CCCCC1=O)c1ccco1 (centres undefined),55.4*,0.4,52.9*,-3.7,22.5,0.5
O=C(NCc1ccc2c(c1)OCO2)c1ccc(Cl)c(S(=O)(=O)N2CCOCC2)c1,68.0*,0.3,38.1,0.3,8.3,0.6
COc1ccccc1N1CCN(C(=O)c2sc3nc(-c4ccccc4)cn3c2C)CC1,80.5*,0.2,30.4,-1.6,4.4,0.7
COc1ccc(-c2cc(=O)oc3c(C)c(OC(=O)c4cccs4)ccc23)cc1,nt,nt,nt,-1.1,nt,nt
CC1CCc2c(sc(NC(=O)CSc3nnc(-c4ccccc4)o3)c2C#N)C1 (centres undefined),nt,nt,nt,-2.3,nt,nt
O=C1CSC(c2cn(-c3ccccc3)nc2-c2cc3ccccc3o2)N1Cc1ccccc1 (centres undefined),88.9*,0.1,53.7*,2.9,-9.7,0.5
O=C(Nc1ccc2c(c1)OCCO2)c1ccc(NC(=O)C2CCCO2)cc1 (centres undefined),22.6,0.8,28.8,1.9,nt,0.7
O=C(NCCCn1ccnc1)c1cn(Cc2ccc(F)cc2)nn1,59.6*,0.4,94.3*,-0.1,11.0,0.1
CCCCC(=O)Nc1ccc(Cl)cn1,4.2,1,16.4,0.0,7.3,0.8
CCn1c(SCC(=O)c2[nH]c(C)c(C(C)=O)c2C)nnc1-c1cccs1,28.8,0.7,64.2*,-2.2,12.3,0.4
COc1cccc(C(=O)NN/C(C)=C/C(=O)C(F)(F)C(F)(F)C(F)(F)F)c1,nt,nt,nt,1.2,nt,nt
O=c1c2cnn(-c3ccccc3)c2nc(-c2cccs2)n1-c1ccc(Br)cc1,nt,nt,nt,-1.8,nt,nt
CC(C)c1ccc(N(CC(=O)Nc2ccc(S(=O)(=O)N3CCOCC3)cc2)S(C)(=O)=O)cc1,90.1*,0.1,72.8*,-4.5,-45.2,0.3
O=C(Nc1cccc(F)c1)NC1CCCCC1,41.0,0.6,55.0*,-2.9,-14.6,0.4
Cc1ccc(C(C(=O)NC2CCCC2)N2CCc3ccccc32)cc1 (centres undefined),12.8,0.9,5.2,0.0,-11.1,0.9
